Test results as given in PubChem BioAssay (NCATS).
Results filed as inconclusive are left out. A number with no mark means an inactive call. The source made the active and inactive calls. Calls come from the whole dose curve; as a rule, active = well fitted curve in the direction sought with a large enough effect in the signal ratio; inconclusive = small, poorly fitted or top-dose-only effect, or a change in a side signal; inactive = no such curve, though single readings can be large or run the other way; the % refers to the signal ratio.

What follows are compounds tested against Tumor necrosis factor (Homo sapiens) (UniProt P01375) (assay: qHTS assay to identify small molecules that stimulate Tumor Necrosis Factor-alpha (TNF-alpha) secretion (AID 651757; note: 0% is about no effect)). Conditions: Human cells, HTRF 665/615 ratio; series mostly up to 92.2 µM; activation (TNF-alpha secretion): at the top concentration.
Chain of Tumor necrosis factor (Homo sapiens) (P01375 whole entry, looked up): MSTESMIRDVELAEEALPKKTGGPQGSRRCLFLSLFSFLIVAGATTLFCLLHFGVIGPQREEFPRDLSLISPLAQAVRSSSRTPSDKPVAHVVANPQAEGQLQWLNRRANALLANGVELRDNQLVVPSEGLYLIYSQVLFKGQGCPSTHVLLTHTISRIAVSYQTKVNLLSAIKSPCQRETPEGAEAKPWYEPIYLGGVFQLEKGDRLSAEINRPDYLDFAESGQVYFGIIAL
Excerpt: National Center for Advancing Translational Sciences [NCATS]
NIH Chemical Genomics Center [NCGC]
National Institutes of Environmental Health Sciences [NIEHS]
National Toxicology Program [NTP]
Tumor Necrosis Factor-alpha (TNF-alpha), a secreted cytokine, plays an important role in inflammatory diseases and immune disorders. TNF-alpha, a 17 kDa cytokine, is mainly secreted by activated macrophages and monocytes in response to several inflammatory and immunological stimuli. To study the effect of environmental chemicals on TNF-alpha secretion, a homogeneous TNF-alpha assay was developed using Time Resolved fluorescence (HTRF) technology based on Time Resolved Fluorescent Resonance Energy Transfer (TR-FRET) (Leister et al., Current Chemical Genomics, 5:21-29, 2011). This assay allows measuring TNF-alpha secreted from the cells in a 1536-well plate format.
THP-1 cells were dispensed at 3000 cells/5ul/well in 1536-well white solid plates. After addition of 23 nl of compound, positive controls and DMSO only, the assay plates were incubated at 37 C for 17 hrs, followed by addition of 5 uLof mixture of cryptate labeled and XL665 labeled anti-TNF-alpha antibodies. After the assay plates were incubated at room temperature for 3 hr, the plates were measured by an EnVision plate reader.

SMILES	activation (TNF-alpha secretion)	outcome
NC(N)=NC(N)=NCCc1ccccc1	-0.481%	
CC1=NN(c2ccccc2)C(=O)C1	-0.517%	
O=C(N[C@H](CO)[C@H](O)c1ccc([N+](=O)[O-])cc1)C(Cl)Cl	1.01%	
Cc1ccnc2c1NC(=O)c1cccnc1N2C1CC1	0.364%	
Cc1cc(NS(=O)(=O)c2ccc(N)cc2)no1	0.964%	
O=C(O)c1cc(=O)[nH]c(=O)[nH]1	0.116%	
N=C(N)c1ccc(OCCCCCOc2ccc(C(=N)N)cc2)cc1	0.744%	
Cc1noc(NS(=O)(=O)c2ccc(N)cc2)c1C	-0.0696%	
CC(=O)[C@H]1CC[C@H]2[C@@H]3CCC4=CC(=O)CC[C@]4(C)[C@H]3CC[C@]12C		inactive
C[C@]12C=CC(=O)C=C1CC[C@@H]1[C@@H]2C(=O)C[C@@]2(C)[C@H]1CC[C@]2(O)C(=O)CO	0.0099%	
CCc1cc(C(N)=S)ccn1	-0.103%	
NNC(=O)c1ccncc1	1.13%	
Cc1nnc(NS(=O)(=O)c2ccc(N)cc2)s1	-0.317%	
CC[C@H](C)C(=O)O[C@H]1C[C@@H](C)C=C2C=C[C@H](C)[C@H](CC[C@@H]3C[C@@H](O)CC(=O)O3)[C@H]21	-0.349%	
